The values that follow come from PubChem BioAssay AID734 (The Scripps Research Institute Molecular Screening Center, 2007).

Fewer than 10 of roughly 5,100 compounds were called active.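 Rule for the calls: active = inhibition above the mean inhibition over all tested compounds plus 3 SD (cut at about 75% in these data); inactive = the rest.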 These entries were drawn from the full list.

The assay concerns the target Collagenase 3 (Homo sapiens) (UniProt P45452). Kind of assay: human MMP13 inhibition, fluorescence-interfering compounds – biochemical, possible fluorescent artifacts, delta fluorescence, confirmation (AID 734).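 Note: 0% = DMSO only wells and 100% = 8 µM reference MMP13 inhibitor.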 The conditions noted are these: MMP13 fTHP FRET cleavage, delta fluorescence 4 h; active compounds read high;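 each compound tested at 4 µM nominal in triplicate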.
Broadly, the inhibition is the change of the read-out against control, counted positive when it falls. For the molecule `Cn1c(=O)c2nc(-c3ccccc3)oc2c2ccccc21`, the inhibition was 6.54% (inactive).
Regarding `COCCCNC(=O)c1ccc2nc3ccccc3c(=O)n2c1`, the inhibition was -3.91% (inactive).
The figure for `CC1(C)Cc2c(C#N)c(N3CCN(C(=O)c4ccco4)CC3)nc(Cc3ccccc3)c2CO1` is -9.09% (inactive); for `Cc1cc(=O)oc2cc(OC(C)C(=O)Nc3nccs3)ccc12` (configuration not stated) it is 3.57% (inactive).
The value for `COc1ccc(C(=O)/C=C/Nc2cccc(C)n2)cc1OC` was 5.27% (inactive); that for `CN1C(=O)Cc2cc(S(=O)(=O)N3CCOCC3)ccc21` was 2.06% (inactive).
The value for `O=C(NCc1cccnc1)c1nnc(Cc2ccc(F)cc2)o1` was 2.89% (inactive).
On to `CN(C)CCCN1C(=O)c2oc3ccc(F)cc3c(=O)c2C1c1cccnc1` (configuration not stated), for which the inhibition was 5.18% (inactive).
With `O=S(=O)(c1ccccc1C(F)(F)F)N1CCOCC1`, the inhibition was 6.08% (inactive).
The figure for `CCOC(=O)COc1ccc(-c2nnc(-c3ccccc3)o2)cc1` is -0.26% (inactive).
The value for `Cc1ccc(-c2cc(C(=O)N3CCOCC3)c3ccccc3n2)cc1` was 7.4% (inactive).
The figure for `COc1ccc(-c2ccc(-c3noc(-c4ccccc4)n3)c(OC)n2)cc1` is 5.4% (inactive); for `COc1cccc2sc(Nc3nnc(-c4ccccc4Cl)o3)nc12` it is 3.62% (inactive).
Regarding `COc1nc(-c2ccc(C)cc2)ccc1-c1noc(-c2ccco2)n1`, the inhibition was -3.29% (inactive).
For `OCc1ccccc1OCCOc1ccc(Cl)c2cccnc12`, the inhibition was 6.18% (inactive).
The figure for `CCn1c(=O)c(C(C)=O)nc2ccccc21` is 7.87% (inactive).
The value for `CC(Oc1ccc2oc(-c3ccccc3)c(C(=O)O)c2c1)C(=O)O` (configuration not stated) was -5.25% (inactive); that for `CCn1c(=O)c2cc(C(=O)N3CCOCC3)sc2c2ccccc21` was -2.27% (inactive); that for `CCOCCCn1c(C)nc2c(c1=O)c1nc3ccccc3nc1n2CCC1=CCCCC1` was -2.22% (inactive).
The value for `Cc1oc(C(C)(C)C)cc1C(=O)Nc1ccc(C(=O)O)cc1` was 4.23% (inactive); that for `COc1cc2c(cc1OC)CN(C(=O)NS(=O)(=O)c1ccc(C)cc1)CC2` was 6.18% (inactive).
For `Cc1ccc(S(=O)(=O)N2CCCC2C(=O)Oc2ccccc2)cc1` (configuration not stated), the inhibition is 5.98% (inactive).
With `Cc1nn(-c2ccccc2)c2sc(C(=O)OC3CCOC3=O)cc12` (configuration not stated), the inhibition was -15.6% (inactive).
The figure for `CC(=O)Nc1nc2n(n1)C(c1ccccc1)C=C(c1ccccc1)N2` (configuration not stated) is 0.41% (inactive).
The figure for `O=c1cc(CN2CCN(c3ccccc3)CC2)c2cc(O)c(-c3ccccc3)cc2o1` is 8.57% (inactive); for `CCN1CCc2c(sc3c2c(NCc2ccco2)nc2nnnn23)C1` it is 10.9% (inactive).
The figure for `O=C(c1cccs1)c1ccc(-c2cccs2)s1` is 3.04% (inactive); for `c1ccc(-n2nnnc2SCc2cn3cccnc3n2)cc1` it is 9.28% (inactive); for `COc1ccc(OC)c(-c2cc(C(=O)NCc3ccco3)no2)c1` it is 12% (inactive).
With `N#Cc1nc(-c2cccs2)oc1N1CCN(c2ccccc2)CC1`, the inhibition is 8.02% (inactive).
For `CN1CC=C2C(C#N)=C(N)C(C#N)(C#N)C(CCc3ccccc3)C2C1` (configuration not stated), the inhibition was 5.88% (inactive).
For `CCOC(=O)N1CCC(NC(=O)c2cc3c(-c4cccc(OC)c4)nn(C)c3s2)CC1`, the inhibition is 1.92% (inactive).
The value for `Cc1ccc2c(c1)-c1cc(C)nn1C(c1ccc3c(c1)OCO3)N2` (configuration not stated) was 6.53% (inactive); that for `Cc1cc(-c2ccccc2)nn1-c1nc2c(c(=O)[nH]c(=O)n2C)n1C` was 6.56% (inactive).
The value for `COC(=O)C1=CNC=C(C(=O)OC)C1c1cccc(OC)c1` was 27.7% (inactive); that for `CCOc1ccc(C2C(C(=O)OC)=CN(CCOC)C=C2C(=O)OC)cc1` was -14.5% (inactive); that for `COc1ccc(C2C(C(=O)N3CCN(c4ccccn4)CC3)CC(=O)N2c2ccc(OC)cc2)cc1` (configuration not stated) was 1.09% (inactive).
On to `O=C(CCCOc1ccccc1)Nc1nccs1`, for which the inhibition is 3.79% (inactive).
As for `O=C(O)c1ccc(CSc2nnc(-c3ccncc3)n2CC2CCCO2)cc1` (configuration not stated), the inhibition is 5.15% (inactive).
As for `CC(=O)Nc1nonc1-c1nc2ccccc2n1Cc1nnc(C)o1`, the inhibition is 4.74% (inactive).
For the molecule `CCOC(=O)c1sc(C)c(C(N)=O)c1NC1=NCCCCC1`, the inhibition is 2.74% (inactive).
The figure for `CCOC(=O)N1CCN(C(=O)c2cnn3c(C)c(Cc4ccc(C)cc4)c(C)nc23)CC1` is -3.34% (inactive); for `O=C(Oc1cccnc1)c1ccco1` it is 3.63% (inactive).
As for `COC(=O)c1[nH]c2cccc(OC)c2c1NC(=O)CCN1CC(C)CC(C)C1` (configuration not stated), the inhibition is -1.84% (inactive).
In the case of `O=S(=O)(c1cccc(-c2cn3cc(Cl)ccc3n2)c1)N1CCOCC1`, the inhibition is 4.43% (inactive).
The figure for `O=c1c2[nH]c3ccccc3c2ncn1Cc1cccnc1` is 5.84% (inactive).
As to `O=C(Nc1ccon1)c1cnc2sccn2c1=O`, the inhibition is 3.24% (inactive).
Take `COc1ccc(-c2cn3c(C)c(C(=O)Nc4cc(NC(C)=O)ccc4OC)sc3n2)cc1`: the inhibition is 14.3% (inactive).
The value for `CCOC(=O)CSc1nc2cc3c(cc2cc1C#N)OCO3` was 5.66% (inactive); that for `N#Cc1nc(-c2ccccc2F)oc1NCc1ccccc1` was -7.81% (inactive).
As to `Cc1cc(C)c2c(n1)nn1c(N3CCN(c4ccccc4)CC3)cc(C)nc21`, the inhibition is -3.18% (inactive).
The figure for `CCOc1ccc(-c2cc(C(=O)NCCCN3CCN(CC)CC3)c3ccccc3n2)cc1` is -9.76% (inactive); for `C=C(Cl)COc1ccc2c(CC)cc(=O)oc2c1` it is 6.13% (inactive); for `O=C(Nc1ccc(-c2nc3cccnc3s2)cc1)c1ccco1` it is 4.83% (inactive).
The figure for `COC(=O)c1ccc(Sc2ccc(C)cc2)c(N)c1` is -1.3% (inactive).
Regarding `O=c1[nH]c(=O)n(Cc2ccccc2)c2nc(-c3ccco3)cc(C(F)(F)F)c12`, the inhibition is -103% (inactive).
For the molecule `O=C1NC(c2ccco2)Nc2ccccc21` (configuration not stated), the inhibition was -3.14% (inactive).
As to `CCOC(=O)Cc1c(C)nc2c(-c3ccc(Cl)cc3)c[nH]n2c1=O`, the inhibition was 17.8% (inactive).
In the case of `CCN(CC)C(=O)Sc1cccc2cccnc12`, the inhibition is 7.36% (inactive).
With `O=C(Nc1ccc(-c2nc3cccnc3s2)cc1)c1ccc(Br)o1`, the inhibition was 2.61% (inactive).
Turning to `COc1ccc(-c2cc(C(F)(F)F)nc(SCC(=O)NCc3ccco3)n2)cc1OC`, the inhibition was 8.84% (inactive).
The figure for `CCOC(=O)CSc1nc(-c2ccc3c(c2)OCO3)ccc1C#N` is 86.3% (active); for `COC(=O)c1cc2c(C)nn(-c3ccccc3)c2s1` it is 5.12% (inactive); for `CCCOc1ccccc1-c1nc2c([nH]1)c(=O)[nH]c(=O)n2C` it is -0.35% (inactive).
Regarding `O=C(CC1Nc2ccccc2NC1=O)NC1CCCCC1` (configuration not stated), the inhibition was 4.1% (inactive).
For the molecule `Cc1ccc(-n2ncc3c(=O)n(CC(=O)NCc4ccco4)cnc32)cc1C`, the inhibition was 5.2% (inactive).
The figure for `COC(=O)c1cc2c(s1)CS(=O)C2` (configuration not stated) is 5.21% (inactive); for `CN(C)c1ccc(C(=O)N2CC(=O)N(CCc3ccccc3)C(=O)C2)cc1` it is 0.16% (inactive).
Regarding `COc1ccc(CCNc2oc(-c3ccc(OC)c(OC)c3)nc2C#N)cc1`, the inhibition is 1.68% (inactive).
The figure for `COCCn1c(SCc2csc(-c3ccccc3)n2)nc2ccccc21` is 3.46% (inactive).
On to `COc1ccc(O)c(C(=O)c2cc(C#N)c(=O)n(-c3c(C)n(C)n(-c4ccccc4)c3=O)c2)c1`, for which the inhibition is 6.02% (inactive).
The figure for `Cc1ccc(-n2c(-c3ccncc3)nnc2-c2ccco2)cc1` is 2.09% (inactive); for `O=C(NCCN1CCOCC1)c1cc2ccccc2[nH]1` it is 3.77% (inactive); for `COc1ccc2[nH]c(=O)c(CN(CCCN(C)C)C(=O)Nc3ccccc3)cc2c1` it is 0.48% (inactive).
The value for `CCOC(=O)c1cc2c(=O)n3ccccc3nc2n(C(C)C)c1=NC(=O)c1ccncc1` was -11.4% (inactive).
The value for `COc1cc2c(cc1OC)-c1cc(N3CCCCCC3)nc(=O)n1CC2` was 6.6% (inactive); that for `O=c1[nH]c2cc3c(cc2cc1C(c1nnnn1C1CCCC1)N1CCSCC1)OCCO3` (configuration not stated) was 1.34% (inactive).
Regarding `COc1ccc2cc3cc(C(=O)NCCN4CCc5ccccc5C4)oc3nc2c1`, the inhibition is -102% (inactive).
The value for `Cn1c(=O)c2c(nc(SCCN3CCOCC3)n2Cc2ccccc2Cl)n(C)c1=O` was 4.43% (inactive).
Consider `CCCc1cc(=O)oc2cc(C)c3c(C)coc3c12`, for which the inhibition was -8.56% (inactive).
The value for `Cc1onc(-c2ccccc2Cl)c1C(=O)Nc1nnc(-c2ccc(F)cc2)s1` was 6.05% (inactive); that for `O=C(C1CCCN(S(=O)(=O)c2cnc[nH]2)C1)N1CCN(Cc2ccccc2)CC1` (configuration not stated) was 6.19% (inactive).
The value for `CCOc1ccc2[nH]c(=O)c(C(c3nnnn3Cc3ccco3)N3CCC(C)CC3)cc2c1` (configuration not stated) was 8.93% (inactive).
With `Cc1cc(N2CCC(C)CC2)nc2ccc(N3C(=O)CCC3=O)cc12`, the inhibition was 4.49% (inactive).
For the molecule `c1ccc2sc(Cc3nnc4n3CCCCC4)nc2c1`, the inhibition was 4.74% (inactive).
`CCCCNC(=O)CC1Nc2ccccc2NC1=O` (configuration not stated): the inhibition is 4.58% (inactive).
For the molecule `CS(=O)(=O)N1CCc2cc(C(=O)N3CCOCC3)ccc21`, the inhibition was 5.36% (inactive).
The value for `CCOC(=O)c1oc2cccc(OC(C)=O)c2c1C` was 8.37% (inactive).
The figure for `CC1=C(C(=O)N2CCOCC2)C(c2ccccc2F)C2=C(CC(C)(C)CC2=O)N1` (configuration not stated) is -1.62% (inactive); for `COCCOC(=O)c1cc(C(=O)c2cc(F)ccc2O)coc1=N` it is 6.65% (inactive).
Take `CCS(=O)(=O)Nc1cc(-c2nc3cccnc3s2)ccc1C`: the inhibition is -0.51% (inactive).
The value for `O=S(=O)(Nc1ccc(-c2nc3cccnc3s2)cc1)c1cccs1` was 198% (active); that for `CC1CCCN(C/C(O)=C(\C#N)c2nc3ccccc3[nH]2)C1` (configuration not stated) was 4.57% (inactive); that for `CCOc1ccc(C2CC(c3cccc(Cl)c3)n3nc(N)nc3N2)cc1` (configuration not stated) was 4.79% (inactive).
The figure for `O=C(Cc1ccccc1)Nc1ccc2oc(-c3cccnc3)nc2c1` is -8.29% (inactive); for `COc1ccc(CN2CCCC2C(=O)Nc2ccc(OC)c(OC)c2)cc1OC` (configuration not stated) it is 1.58% (inactive); for `CC1(C)CC(=O)C(C=Nc2ccccc2C(=O)O)=C(O)C1` it is 3.67% (inactive).
The figure for `COc1cc(OC)cc(C(=O)NCC(=O)N2CCC(C)CC2)c1` is 7.88% (inactive).
For the molecule `Oc1ccc(N=Cc2ccc(-c3cccs3)s2)cc1`, the inhibition was 90.8% (active).
For the molecule `CC(C)NCC(O)Cn1c2c(c3ccccc31)CCc1c-2cnn1-c1ccccc1` (configuration not stated), the inhibition is 6.63% (inactive).
The value for `Cc1cc(C)c2c(N)c(C(=O)Nc3nccs3)sc2n1` was -7.23% (inactive).
For the molecule `CCOC(=O)N1CCC(N2C(=O)c3ccccc3C2Nc2ccc3c(C)cc(=O)oc3c2)CC1` (configuration not stated), the inhibition is -77% (inactive).
For `O=C(CCSc1nnc2ccccn12)Nc1ccc(F)cc1`, the inhibition was 3% (inactive).
The value for `Cc1onc(-c2ccccc2)c1C(=O)Nc1ccc2c(C)cc(=O)oc2c1` was 2.15% (inactive).
For `CCOC(=O)c1[nH]c2ccc(OCC)cc2c1NC(=O)CN1CCN(c2ccccn2)CC1`, the inhibition is -14.1% (inactive).
The figure for `CC(C)(/C=N/O)/[N+]([O-])=C/c1ccccc1C(F)(F)F` is 8.54% (inactive); for `COc1cccc(-c2nnc(Nc3nc4c(F)cccc4s3)o2)c1` it is 104% (active); for `CCOC(=O)c1cnc2cc(Cl)c(OC)cc2c1NCC1CCCO1` (configuration not stated) it is 3.77% (inactive).
The figure for `COc1ccc(-c2nnc(Nc3nc4c(OC)cccc4s3)o2)cc1` is 7.97% (inactive); for `Cc1oc2c(CN3CCCC3)c(O)ccc2c(=O)c1-c1ccc(Br)cc1` it is 11.1% (inactive).
Regarding `O=C(c1ccc(Br)o1)N1CCN(Cc2ccc3c(c2)OCO3)CC1`, the inhibition is 3.6% (inactive).
`CCOC(=O)c1oc2cccc(OCC(O)CNC(C)C)c2c1C` (configuration not stated): the inhibition was -6.29% (inactive).
